Consider 34 compounds from the supplement of paper PMC10732440.

The assay deals with Caenorhabditis elegans N2 infected with Nematocida parisii ERTm1. Put plainly: progeny production relative to DMSO uninfected control; higher = more progeny despite microsporidia infection (inhibition of infection with low host toxicity). As to conditions: infection time 6 days. The procedure, abridged: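 Wild-type C. elegans L1 larvae, synchronised by bleaching, were added at 100 per well to 96-well plates containing K-medium, E. coli OP50 and 15,000 N. parisii spores/μL, and compound was pinned in to 100 μM or 40 μM in 1% DMSO. The plates were shaken at 21°C for 6 days, after which worms were stained with Rose Bengal, scanned on a flatbed scanner and counted using WorMachine. Each compound and dose was run three times. Progeny production is expressed as a percentage of wells with vehicle but no spores, averaged over the replicates.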

± gives the standard deviation of the averaged measurements.

Compound `Oc1cc(-c2cccc3ccccc23)[nH]n1` came in with a progeny production (40 µM) of 2.92 ± 0.16% and a progeny production (100 µM) of 18.4 ± 18%.

As to `O=C(Nc1ccc(Cl)c(C(F)(F)F)c1)C(CCCl)C(=O)Nc1ccc(Cl)c(C(F)(F)F)c1`, the progeny production was determined as 7.13 ± 2.7% (40 µM) and 8.04 ± 5.6% (100 µM).

`C[C@H](Cn1cnc2c(N)ncnc21)OCP(=O)(O)O`: the progeny production runs as follows: (40 µM) 6.28 ± 6.8%; (100 µM) 17.4 ± 6%.

As to `CCCc1ccc(-c2cc3cn([C@H]4C[C@H](O)[C@@H](CO)O4)c(=O)nc3o2)cc1`, the progeny production amounted to 3.62 ± 2.5% (40 µM) and 11 ± 5.5% (100 µM).

As for `O=C(O)C(Cc1c[nH]c2ccccc12)N1C(=O)c2ccccc2C1=O` (stereo not drawn), the progeny production reads like this: (40 µM) 6.93 ± 1.2%; (100 µM) 9.79 ± 1.2%.

Turning to `O=C1C=C(c2ccccc2)S(=O)(=O)c2ccccc21`, the progeny production was determined as 9.24 ± 1.8% (40 µM) and 38 ± 9.4% (100 µM).

`CCOC(=O)Nc1cc(NC(C)CC(C)CN(CC)CC)c2nc(-c3ccccc3)c(-c3ccccc3)nc2n1` (stereo not drawn): the progeny production stood at 2.55 ± 1% (40 µM) and 13.3 ± 9.8% (100 µM).

As for `CC(C)Nc1nc2cc(Cl)c(Cl)cc2n1[C@H]1O[C@@H](CO)[C@H](O)[C@@H]1O`, the progeny production by setting is: (40 µM) 3.85 ± 0.59%; (100 µM) 9.08 ± 2.1%.

In the case of `Nc1nc(=O)[nH]cc1F`, the progeny production was determined as 5.01 ± 1.2% (40 µM) and 23.7 ± 7.4% (100 µM).

Regarding `C[C@H]1CC[C@@]2(O)C(C)(C)[C@@H]3CC[C@@]2(C)[C@H]1C3`, the progeny production was determined as 6.77 ± 4.3% (40 µM) and 7.52 ± 7.7% (100 µM).

Consider `CC[N+]1(C/C2=C/CCCCCC2)CCC(NC(=O)C2c3cc(Cl)ccc3Oc3ccc(Cl)cc32)CC1` (stereo not drawn), for which the progeny production came to 3.01 ± 1.9% (40 µM) and 2.8 ± 2.2% (100 µM).

On to `CCN(CC)S(=O)(=O)c1ccc(Cl)c(C(=O)Nc2sc3c(c2C#N)CCCC3)c1`, for which the progeny production reads like this: (40 µM) 6.31 ± 2.1%; (100 µM) 31.3 ± 22%.

On to `COc1ccc(SC(=O)N[C@H](CCC(=O)O)C(=O)O)cc1`, for which the progeny production by setting is: (40 µM) 9.06 ± 7.1%; (100 µM) 11.3 ± 0.6%.

As for `CCNC(=O)Nc1cc2c(-c3ccnc(C)c3)ccc(CNC(=O)OC)c2cn1`, the progeny production amounted to 4.61 ± 1.9% (40 µM) and 17.2 ± 9.9% (100 µM).

Regarding `Oc1c(C(Nc2ccccn2)c2ccccc2)ccc2cccnc12` (stereo not drawn), the progeny production is, setting by setting: (40 µM) 8.66 ± 7.6%; (100 µM) 9.12 ± 7.2%.

In turn, `O=c1cc(NCCCN[C@@H]2CCOc3c(Br)cc(Br)cc32)[nH]c2ccsc12` returned a progeny production (40 µM) of 5.52 ± 2.9% and a progeny production (100 µM) of 8.91 ± 4%.

The compound `O=C(c1nc2c(C(F)(F)F)cc(C3CC3)cn2c1Cl)N1CCN([C@H]2CC[C@H](O)CC2)C(=O)C1` gave a progeny production (40 µM) of 3.88 ± 1.4% and a progeny production (100 µM) of 14.2 ± 1.2%.

As to `CCc1cc(O)c(Oc2cccnc2N)cc1F`, the progeny production runs as follows: (40 µM) 6.17 ± 3.4%; (100 µM) 10.2 ± 5.5%.

`COC(=O)Nc1nc2cc(Sc3ccccc3)ccc2[nH]1`: the progeny production (40 µM) turned out to be 7.64 ± 3.1% and the progeny production (100 µM) stood at 29.3 ± 18%.

Take `Nc1cc(-c2nc3ccccc3[nH]2)n[nH]c1=O`: the progeny production reads like this: (40 µM) 6.4 ± 6.5%; (100 µM) 10.7 ± 4.7%.

Turning to `O=C(O)c1ccc(-n2nc(-c3ccccc3O)nc2-c2ccccc2O)cc1`, the progeny production is 4.83 ± 3% (40 µM) and 16.7 ± 7.4% (100 µM).

As to `O=c1[nH]cnc2c1ncn2[C@H]1CC[C@@H](CO)O1`, the progeny production is, setting by setting: (40 µM) 6.61 ± 0.81%; (100 µM) 9.85 ± 7.2%.

For the compound `Oc1cccc(C(Nc2nccs2)c2ccc3cccnc3c2O)c1` (stereo not drawn), the progeny production (40 µM) came out at 4.05 ± 2% and the progeny production (100 µM) was 12.9 ± 2.9%.

For `NCCCc1ccccc1C(=O)Nc1ncc([N+](=O)O)s1`, the progeny production runs as follows: (40 µM) 3.03 ± 1.9%; (100 µM) 25.2 ± 31%.

For the compound `O=C(CC1Sc2ncnn2C1=O)Nc1ccc(Br)cc1` (stereo not drawn), the progeny production reads like this: (40 µM) 6.82 ± 1.8%; (100 µM) 21.6 ± 10%.

`CC(C)Nc1ncnc2c1cnn2-c1ccc(Cl)cc1`: the progeny production stood at 8.31 ± 1.1% (40 µM) and 4.15 ± 2.5% (100 µM).

As to `CC1=C(/C=C/C(C)=C/C=C/C(C)=C/C(=O)Nc2ccc(O)cc2)C(C)(C)CCC1`, the progeny production turned out to be 3.02 ± 2.2% (40 µM) and 11.6 ± 9.7% (100 µM).

In the case of `CCCCN1C[C@H](O)[C@@H](O)[C@H](O)[C@H]1CO`, the progeny production was determined as 4.97 ± 3.5% (40 µM) and 13.9 ± 3.7% (100 µM).

On to `CCCCCc1ccc(C(=O)NCCn2cc(CCCCCc3c[nH]c(N)n3)nn2)cc1`, for which the progeny production by setting is: (40 µM) 8.32 ± 7.4%; (100 µM) 2.61 ± 1.4%.

Regarding `COc1c(NC(=O)[C@H]2CC[C@@H](COc3ccc([N+](=O)[O-])cc3)CC2)c(F)cc2c(=O)c(C(=O)O)cn(C3CC3)c12`, the progeny production by setting is: (40 µM) 4.64 ± 2.9%; (100 µM) 8.01 ± 7.4%.

`O=S(=O)(Nc1ccc(O)cc1)c1cccc2cccnc12`: the progeny production was found to be 5.85 ± 2.2% (40 µM) and 12 ± 6.6% (100 µM).

For `CCc1cc(O)c(Oc2ccc(C(N)=O)cc2F)cc1F`, the progeny production (40 µM) stood at 3.13 ± 2.7% and the progeny production (100 µM) came out at 8.3 ± 5.3%.

Turning to `CCOC(=O)N1CCN(c2ccc(Cl)cc2)CC1`, the progeny production runs as follows: (40 µM) 4.15 ± 1.7%; (100 µM) 12.1 ± 18%.

In the case of `Nc1nc2c(Cc3cccnc3)c[nH]c2c(=O)[nH]1`, the progeny production is, setting by setting: (40 µM) 5.79 ± 0.11%; (100 µM) 16.4 ± 9.7%.
